Hits are enriched below; roughly 5.4% of the tested compounds scored in any of these assays.
Mdm2-MdmX inh = disrupts the human Mdm2-MdmX interaction | inhibition, % at 8 µM | SaOS-2 split-luciferase Mdm2/MdmX complementation, luminescence | hit rate 3% among 330,000 | O15151+Q00987;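 active = inhibition of at least 50% at 8 µM in the primary screen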
Target sequence (O15151 whole entry, looked up): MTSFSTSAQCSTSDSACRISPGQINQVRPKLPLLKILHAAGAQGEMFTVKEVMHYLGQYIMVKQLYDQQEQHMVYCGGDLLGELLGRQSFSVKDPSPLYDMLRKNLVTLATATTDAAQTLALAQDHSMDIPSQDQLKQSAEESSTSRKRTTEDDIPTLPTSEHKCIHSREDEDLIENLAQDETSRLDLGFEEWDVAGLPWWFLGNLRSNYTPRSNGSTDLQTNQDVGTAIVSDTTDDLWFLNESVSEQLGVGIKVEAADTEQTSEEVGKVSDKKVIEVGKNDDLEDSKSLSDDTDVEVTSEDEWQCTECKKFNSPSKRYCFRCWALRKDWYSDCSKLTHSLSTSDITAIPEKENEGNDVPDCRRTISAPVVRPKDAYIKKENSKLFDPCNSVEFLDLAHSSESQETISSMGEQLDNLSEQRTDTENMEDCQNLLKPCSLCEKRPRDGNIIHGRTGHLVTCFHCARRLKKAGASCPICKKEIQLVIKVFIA
Target sequence (Q00987 whole entry, looked up): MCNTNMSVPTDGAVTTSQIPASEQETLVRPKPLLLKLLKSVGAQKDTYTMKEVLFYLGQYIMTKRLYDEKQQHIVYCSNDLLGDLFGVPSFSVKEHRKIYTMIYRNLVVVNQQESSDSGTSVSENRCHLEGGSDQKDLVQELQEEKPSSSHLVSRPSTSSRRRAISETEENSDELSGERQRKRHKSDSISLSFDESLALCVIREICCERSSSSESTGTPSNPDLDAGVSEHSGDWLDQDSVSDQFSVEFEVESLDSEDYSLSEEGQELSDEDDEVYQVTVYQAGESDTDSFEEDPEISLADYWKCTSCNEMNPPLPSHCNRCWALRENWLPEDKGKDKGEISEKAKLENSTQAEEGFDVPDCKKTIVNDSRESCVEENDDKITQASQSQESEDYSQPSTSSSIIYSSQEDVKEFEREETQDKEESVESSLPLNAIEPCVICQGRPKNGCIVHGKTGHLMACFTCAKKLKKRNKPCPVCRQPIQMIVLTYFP
CSC inhib = blocks cancer stem cells | cancer stem cell-like cells viability, luminescence | inhibition, % at 7.5 µM | hit rate 1.1% among 300,000 | AID 2717; in the data active = inhibition above about 75%; inconclusive = no clear call, values can overlap the other calls; tested in HMLE shEcad cells
MPTP block = permeability transition pore inhibition; isolated mouse mitochondria, Ca2+ swelling absorbance, 30 min; inhibition, % at 10 µM; hit rate 1.4% among 360,000;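 active = inhibition of 50% or more, scaled per plate between neutral and stimulator controls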;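 also: 0% = DMSO wells given calcium and 100% = 1 mM EGTA wells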
SKKanGAS inh = SKKanGAS growth inhibition; S. pyogenes SKKanGAS, kanamycin growth, BacTiter-Glo, 6 h; inhibition, % at 7.5 µM; hit rate 1.3% among 300,000;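 active = mean replicate score, as percent of positive control median, at least 50; inconclusive = mean below 50 but one replicate at or above 50; inactive = mean and every replicate below 50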;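 also: strain carries kanamycin resistance gene driven by streptokinase promoter and grows in 40 µg/ml kanamycin; loss of luminescence reflects streptokinase promoter inhibition or plain growth inhibition; 0% = median of DMSO wells and 100% = positive control at its reference dose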
Calb FLC = affects C. albicans growth with fluconazole; C. albicans CaCi-2 (fluconazole-resistant clinical isolate) + fluconazole, Alamar Blue growth, 48 h; growth inhibition, % (concentration not given with the values); hit rate 0.57% among 300,000; AID 1979;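 active = growth inhibition above about 58% in most replicates, limit read from the data, passing the limit was not always enough; inconclusive = exactly half the replicates above a set limit; inactive = most replicates below a set limit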;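 also: all wells also contain fluconazole at 8 µg/ml as a sub-toxic cotreatment; 0% = median of DMSO wells and 100% = median of geldanamycin control wells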
Beta cell apopt = beta cell apoptosis inhibition; INS-1E cytokine-induced death, ATP luminescence, 48 h; percent of positive-control rescue, neutral wells zero; protection from apoptosis, % (concentration not given with the values); hit rate 0.8% among 300,000; AID 435005;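 active = Every replicate reaches about 75%, or at least half do and their mean reaches it too, limit read from the data; inconclusive = At least half of replicates reach the limit but their mean does not; inactive = Under half of replicates reach the limit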;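 also: 0% = cytokine-treated negative control wells and 100% = positive control rescue; higher means more ATP so stronger rescue from cytokine killing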
Active calls of the source: *; ? = inconclusive; / = no result shown.

SMILES | Mdm2-MdmX inh | CSC inhib | MPTP block | SKKanGAS inh | Calb FLC | Beta cell apopt
COc1cc(C(=O)NCC(=O)NCCN2C(=O)S/C(=C\c3ccccc3Cl)C2=O)cc(OC)c1OC | -18.0 | -11.1 | -1.3 | 0.2 | 0.2 | 7.4
O=C(N/C=N/OCc1ccc(Cl)cc1Cl)NOCc1ncc(C(F)(F)F)cc1Cl | 2.3 | 124.2* | 3.4 | 24.9 | 17.6 | -17.9
CCCCNC(=O)c1ccc(N2CCOCC2)c(NS(=O)(=O)c2ccc(OC)cc2)c1 | 20.0 | -0.5 | -2.1 | 6.8 | 21.4 | -3.1
CSc1ncc(CN2CCc3c([nH]c4ccccc34)C2C(C)(C)C)cn1 (configuration not stated) | 9.8 | -14.2 | 0.5 | 51.5* | 8.1 | /
CCCCC[C@@H](C)N1C[C@H](COCc2ccccc2)Oc2cc(N3CC[C@@H](O)C3)ccc2S1(=O)=O | / | / | 3.1 | / | / | /
O=C(Nc1cccc(NC(=O)c2ccc([N+](=O)[O-])o2)c1)c1ccco1 | 19.9 | 86.7* | -0.6 | ? | -6.4 | -3.1
O=C(COc1ccc(Cl)cc1Cl)Nc1ccc(C(=O)Nc2ccccc2C(=O)O)cc1 | 29.8 | -7.5 | 0.8 | 61.6* | -1.1 | -4.9
Cc1ccn2c(NC3CCCCC3)c(-c3cccc(-c4cccc(Cl)c4)c3)nc2c1 | 44.4 | 102.4* | 7.0 | 32.0 | -9.7 | -1.3
Nc1nonc1-c1nc2ccccc2n1CC(=O)N/N=C\c1ccc(-c2ccc(Cl)cc2)o1 | 29.0 | -2.9 | 0.4 | 98.6* | -32.8 | -7.7
CCOc1cc(-c2sc(Nc3cc(C)ccc3OC)n[n+]2-c2ccccc2)ccc1OC | 15.1 | 45.1 | 0.2 | / | / | 93.8*
Cc1onc(-c2c(Cl)cccc2Cl)c1C(=O)NC1C(=O)N2C1SC(C)(C)C2C(=O)O (configuration not stated) | -6.8 | -16.9 | -0.8 | 79.3* | 5.6 | -10.2
Oc1c(CN2CCOCC2)cc(COCc2ccccc2)c2cccnc12 | / | 48.3 | -3.1 | 28.8 | 82.6* | 97.6*
Fc1ccc(-c2nnc(N3CCOCC3)c3ccccc23)cc1F | -10.3 | 1.8 | 0.8 | -5.9 | 17.3 | /
CC1(C)COCN1S(=O)(=O)c1ccc(C(=O)Nc2nnc(-c3ccc(Cl)s3)o2)cc1 | 14.6 | 43.7 | / | 101.0* | 78.6* | /
COc1ccc(O)c(-c2cc(-c3ccccc3Cl)[nH]n2)c1 | -3.6 | / | 4.8 | 58.8* | -3.2 | /
COCC(=O)N(Cc1cc2cc(C)ccc2[nH]c1=O)c1ccc(C)c(C)c1 | 13.0 | -20.6 | 0.3 | -7.0 | 2.4 | -10.3
Cc1ccc(N(CC(=O)NC2CCCCC2)S(=O)(=O)c2c(C)noc2C)cc1 | 9.2 | -2.3 | 0.7 | 0.7 | -6.5 | -4.8
O=C(N/N=C/c1cc(Br)c(Br)o1)c1ccc2c(c1)OCCO2 | -19.2 | 10.1 | 5.7 | 5.0 | 84.8* | -3.6
C=CCn1c(O)c(C2=c3ccccc3=NC2=O)c2ccccc21 | 31.5 | 96.4* | -0.7 | 5.6 | 1.0 | 7.3
CC(OC(=O)c1ccc(NC(=O)CC#N)cc1)C(=O)Nc1ccc(Oc2ccccc2)cc1 (configuration not stated) | 18.0 | 7.7 | -1.1 | -7.2 | -19.8 | -1.4
COc1ccc(-c2nnc(NC(=O)c3ccc(S(=O)(=O)N4COCC4(C)C)cc3)o2)cc1 | 43.2 | 28.6 | -11.1 | 88.9* | 68.5 | /
COc1ccccc1CC(=O)N(Cc1ccccc1)c1cccc(C)c1 | -5.7 | 8.6 | 0.0 | 3.5 | 5.4 | 0.2
CCOC(CNC(=O)Cc1c(C)nc2c(-c3ccccc3)c(C)nn2c1C)OCC | -14.1 | -6.8 | 1.4 | -4.0 | -12.7 | 0.4
COc1cc(/C=C2/SC(=S)NC2=O)ccc1OS(=O)(=O)c1ccc(C)cc1 | 35.5 | 102.4* | 25.3 | 28.7 | 49.0 | 38.8
COc1ccc(S(=O)(=O)Nc2ccc3c(c2)OCO3)cc1OC | 15.8 | -11.6 | 0.8 | 0.9 | 1.2 | -4.5
SMILES | Mdm2-MdmX inh | CSC inhib | MPTP block | SKKanGAS inh | Calb FLC | Beta cell apopt
CCOc1ccc(N(C)S(=O)(=O)c2ccc3[nH]cc(C(=O)NCCOC)c(=O)c3c2)cc1 | 20.0 | 3.3 | 2.3 | 0.2 | 6.4 | -2.9
COc1cc(/C=N/Nc2nnc3c(n2)[nH]c2ccccc23)ccc1O | / | 4.1 | 0.1 | 6.9 | 5.9 | -1.0
CCCCn1c(NC(=O)CC)c(C#N)c2nc3ccccc3nc21 | -8.7 | -6.7 | -0.5 | 31.4 | 5.7 | -4.8
O=C(NCCCCc1ccccc1)c1ccccc1 | -23.0 | -15.9 | -1.5 | 1.5 | -6.8 | 2.4
CC(C)C(OC(=O)c1ccco1)C(=O)NC1CCCCC1 (configuration not stated) | 7.1 | -10.5 | 1.2 | -2.3 | -0.3 | /
CCCNC(=O)N(C)C[C@@H]1Oc2ncc(-c3ccncc3)cc2C(=O)N([C@H](C)CO)C[C@@H]1C | / | / | 0.2 | / | / | /
C/C(=N\Nc1cc(N2CCCCC2)nc(C)n1)c1ccc(Br)cc1 | 38.7 | 105.0* | 4.4 | 81.7* | -0.3 | 59.8
Cc1ccc(C)c(/C=C/C(=O)c2ccccc(=O)c2O)c1 | / | 92.5* | 6.0 | 98.5* | 98.2* | 48.6
O=C(CC1S/C(=N/N=C/c2cccs2)NC1=O)Nc1ccc(Cl)cc1 (configuration not stated) | 33.9 | 12.1 | 1.1 | 9.9 | 0.1 | -5.1
Cn1cccc1-c1cc(C(=O)N2CCc3c([nH]c4ccccc34)C2c2ccccn2)[nH]n1 (configuration not stated) | 38.6 | 1.2 | -1.6 | 22.4 | 97.7* | 1.3
Cc1cccc(C(=O)NNC(=S)NC(=O)c2cccs2)c1 | 20.3 | -5.2 | 3.1 | 75.6* | 102.5* | /
CCOC(=O)Cc1csc(NC(=O)c2ccc3ncsc3c2)n1 | 5.8 | -2.6 | 0.2 | 0.2 | 116.3* | 0.3
Fc1ccc(CN(Cc2ccccc2)C(c2cccs2)c2nnnn2C2CCCCC2)cc1 (configuration not stated) | 23.5 | 16.4 | 6.3 | 2.2 | 6.4 | 93.8*
Cc1ccccc1NS(=O)(=O)c1cc(OCC(N)=O)c(C)cc1Cl | -4.8 | -9.8 | 0.2 | -9.0 | 118.2* | 0.6
CC[C@@]12C(=O)N(c3cccc(Cl)c3)C(=O)N1[C@H](c1ccc(Br)cc1)[C@@H]1C(=O)N(C(C)(C)C)C(=O)[C@@H]12 | 13.3 | 17.4 | 0.0 | 5.5 | 4.7 | 3.1
CCSc1nnc(-c2ccc(C)cc2)c2ccccc12 | 0.4 | 7.6 | -2.0 | -8.7 | 92.9* | 3.7
Cc1ccc(-n2[nH]c(C)c(CCC#N)c2=O)cc1 | 3.6 | 20.0 | -2.5 | -5.3 | -17.4 | -12.6
Cc1cc2ccccn2c1C(=O)c1ccc(C#N)cc1 | 19.0 | 0.8 | 0.4 | 5.0 | 39.2 | -1.3
COc1ccc(OCC(=O)NNC(=S)NC(=O)c2ccc(Br)o2)cc1 | 22.4 | / | 2.4 | 71.2* | 22.4 | -4.5
O=C(CNc1ccccc1F)N/N=C/C1CC=CCC1 (configuration not stated) | 28.3 | -17.9 | -0.7 | / | 122.6* | -1.0
C=CCn1c(SCC(=O)c2[nH]c(C)c(C(=O)OCC)c2C)nc2scc(-c3ccc(OC)c(OC)c3)c2c1=O | / | 93.0* | -1.4 | 19.6 | 2.5 | 94.9*

Assay outcomes (PubChem BioAssay)
